Compound activity from PubChem.
This is a sample that favours compounds with a hit; in the whole collection about 3.9% have one here.
D1 PAM: enhances dopamine response at the human D1 receptor; P21728; HEK293 TREx D1 cells, calcium flux, dopamine EC20 potentiation; potentiation, % at 10 µM; actives 0.036% (n = 360,000); AID 504651; in the data active = potentiation above about 30%
Target sequence (P21728 whole entry, looked up): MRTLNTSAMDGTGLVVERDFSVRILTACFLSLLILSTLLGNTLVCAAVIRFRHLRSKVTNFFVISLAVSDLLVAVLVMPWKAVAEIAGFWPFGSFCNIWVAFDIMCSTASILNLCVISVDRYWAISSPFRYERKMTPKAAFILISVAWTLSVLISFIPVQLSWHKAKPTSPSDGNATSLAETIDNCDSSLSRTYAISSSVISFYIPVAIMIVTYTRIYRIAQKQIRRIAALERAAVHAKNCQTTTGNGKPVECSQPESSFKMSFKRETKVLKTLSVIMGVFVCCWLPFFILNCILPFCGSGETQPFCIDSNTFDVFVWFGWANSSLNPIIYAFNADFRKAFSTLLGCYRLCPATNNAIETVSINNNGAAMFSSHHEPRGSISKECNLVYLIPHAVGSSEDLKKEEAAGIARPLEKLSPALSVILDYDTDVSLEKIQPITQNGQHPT
Eya2 phos inh: Eya2 (human) phosphatase inhibition | O00167 | recombinant Eya2, OMFP fluorescence dephosphorylation (OMFP is methylfluorescein phosphate) | Potency, µM (series often up to 76.9 µM), most hits filed as inhibitors | actives 0.006% (n = 330,000) | AID 488837
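Eya2 (0.2 uM) preincubated 10 min at ambient with compound, then OMFP substrate added at 50 uM; 10 min reaction in 50 mM HEPES pH 7.5, 50 mM NaCl, 5 uM MgCl2, 0.05% BSA, 1 mM DTT. Fluorescence read at Ex 485/Em 525 nm.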
USP2a block: USP2a (human) protease inhibition; USP2 core, Ub-CHOP2 coupled fluorogenic reporter, 485/531; AID 463254; actives 0.01% (n = 330,000); Potency, µM (series often up to 38.3 µM), hits mostly inhibitors
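Cell-free coupled assay: 10nM USP2 core preincubated 30min RT with compound in Tris-HCl pH 8.0/CaCl2/CHAPS buffer, then 25nM Ub-CHOP2 and 25nM reporter substrate; fluorescence (Ex 485/Em 531) read after 60min RT, normalized to NEM inhibition, concentration-response curves fitted.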
D1 antagonist: blocks dopamine activation of the human D1 receptor. HEK293 TREx D1 cells, calcium flux, dopamine EC80; active compounds read low. activity change, negative = inhibition, % at 10 µM. actives 3.2% (n = 360,000); in the data active = activity change below about -30%
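Antagonism measured as reduced calcium response to an EC80 dopamine addition following 180 s compound pre-read; cells were inducible HEK293 Trex D1 plated overnight at 30 C, read kinetically at 1 cycle/sec.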
GALK inhibitor: inhibitors of human galactokinase | P51570 | Purified GALK, Kinase-Glo residual ATP luminescence | Potency, µM (series often up to 57.5 µM), usual class: inhibitors | actives 0.007% (n = 270,000) | AID 1868
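Human GALK (5 nM) with 35 uM ATP and 100 uM galactose in 20 mM HEPES pH 8.0, 5 mM MgCl2, 60 mM NaCl, 1 mM DTT, 0.01% BSA. After 1 h at room temperature, leftover ATP was read by Kinase-Glo Plus luminescence.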
D1 ag: activates the human D1 dopamine receptor | P21728 | activation, % at 2 µM | HEK293 T-REx D1 cells, calcium flux, agonist mode | actives 1% (n = 360,000); in the data active = activation above about 30%
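Tetracycline-induced HEK293 TREx D1 cells, force-coupled to calcium signalling, were dye-loaded with a no-wash calcium kit. Compound was pin-added after a 10 s baseline. Fluorescence was read kinetically at 1 cycle/s for 180 s, with calcium rises flagged as agonism.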
Numbers stand for hits; – = inactive; ? = inconclusive; · = no result shown; ! = not active in a repeat. Unless noted, calls follow the shape of the dose curve; as a rule, active = well fitted inhibition curve with a large enough effect; inconclusive = small, poorly fitted or top-dose-only effect, or effect the other way; inactive = flat fitted curve, though single readings scatter.

SMILES	D1 PAM	Eya2 phos inh	USP2a block	D1 antagonist	GALK inhibitor	D1 ag
Cc1ccc(S(=O)(=O)N2CCCCC2)cc1NC(=O)C1CCC1	·	–	–	-34	·	–
CCOc1ccc(OCC)c(NC(=O)c2ccc(-c3ccccc3)s2)c1	–	·	·	-85	·	–
Cc1ccc(NC(=O)CN(C)S(=O)(=O)c2cnc[nH]2)cc1	–	·	·	–	·	–
COc1ccc2[nH]c(=O)c(CN(Cc3ccco3)Cc3nnnn3Cc3ccccc3)cc2c1	–	–	?	–	–	–
Cc1ccc(-c2nnn(CC(=O)N(c3cccc(F)c3)C(C(=O)NC(C)(C)C)c3ccco3)n2)o1 (configuration not stated)	–	–	–	-39	–	–
CCOc1ccc(CN2C(=O)CCC2(C)C(=O)NCc2cccnc2)cc1 (configuration not stated)	–	–	–	-30.3	–	–
CC(=O)N1CCCc2cc(S(=O)(=O)N3CCCC(C(=O)NCc4ccccc4)C3)ccc21 (configuration not stated)	–	–	–	-30!	–	–
COc1ccc(-c2cc(C(F)(F)F)c(C#N)c(SCC(=O)Nc3ccccc3C#N)n2)cc1	–	–	–	–	–	60
O=c1c(=O)n(-c2cccc(Cl)c2)ccn1Cc1cccc(F)c1	–	·	·	–	·	–
N#Cc1c[nH]n2c(NC3CCCCC3)c(-c3ccccc3F)nc12	–	·	·	–	·	–
COC(=O)c1cc2oc(C)cc2n1Cc1ccccc1Cl	–	·	·	–	·	–
COc1ccc(/C(C)=N/Nc2nc(C)c(C(C)=O)s2)cc1	–	–	–	-33.0	–	–
CN1CCN(C(=O)c2ccc3c(c2)NC(=O)/C(=C/c2ccccc2)S3)CC1	–	–	–	–	–	–
O=C1/C(=C/c2ccc(Br)cc2)Oc2cc(O)ccc21	–	–	–	–	·	45.0
CC(=O)N1CCN(c2ccc(NC(=O)C(C)Oc3ccc(Cl)cc3Cl)cc2)CC1 (configuration not stated)	–	–	–	–	–	–
O=S(=O)(c1ccc(Oc2ccc(Br)cc2)cc1)N1CCOCC1	–	–	–	-32	–	–
O=C(COC(=O)CSc1ccc(F)cc1)NCC1CCCCC1	–	–	–	-37.3	–	–
Cc1ccc(OCCN2CCOCC2)cc1C	–	–	–	–	–	–
Cc1ccc(CSc2nnc(SCC(=O)N/N=C/c3c(C)nn(-c4ccccc4)c3C)s2)cc1	–	–	–	-38	–	–
Cc1cc(C)nc(/N=C(\N)Nc2ccc(OCCC(C)C)cc2)n1	–	–	–	-45	–	86
Cc1ccc(S(=O)(=O)NC(C)(C)CN2CCNCC2)cc1	–	–	–	–	–	–
O=C1CN(C(=O)c2ccc(S(=O)(=O)N3CCCC3)cc2)C(c2ccccc2)c2cc(Cl)ccc2N1 (configuration not stated)	–	·	·	–	·	–
NS(=O)(=O)c1ccc(CCNCc2ccccc2OCc2ccc(F)cc2)cc1	–	–	–	-40	–	41
COC(=O)c1[nH]c2ccc(Br)cc2c1NC(=O)C(C)N1CCN(C2CCCCC2)CC1 (configuration not stated)	–	–	–	–	–	–
O=C(Nc1ccc(N2CCCC2)cc1)c1ccc(Cl)cc1Cl	–	–	–	–	–	–
SMILES	D1 PAM	Eya2 phos inh	USP2a block	D1 antagonist	GALK inhibitor	D1 ag
O=C(Nc1c(C(=O)c2ccc(Cl)cc2)oc2ccccc12)c1cc(=O)c2ccccc2o1	–	·	·	–	·	–
O=C(Cc1cccs1)Nc1nc(-c2ccc(F)cc2F)cs1	–	–	–	-44	–	–
Cc1cccc(NC(=O)c2ccccc2O)c1C	–	–	–	-32	–	–
COc1ccc(/C=C2\SC(=O)N(CCNC(=O)C3CCN(S(=O)(=O)c4cccs4)CC3)C2=O)cc1	–	–	–	-35.4	–	–
COc1ccc(N(CC(=O)NCc2ccc(C)cc2)S(=O)(=O)c2c(C)[nH]c(=O)[nH]c2=O)cc1	–	–	–	-34.6!	–	–
CCc1nn(CC(=O)NC2CC2)c(=O)c2cc3ccccc3n12	–	·	·	–	·	–
CCc1noc(C)c1C(=O)N1CCN(c2cccc(C)c2C)CC1	–	–	–	-30.5	·	–
CC(CNC(=O)c1cc2cc(S(=O)(=O)N3CCCCC3)ccc2n1C)c1ccccc1 (configuration not stated)	–	·	·	–	·	–
CCC(=O)N(CCc1ccccc1)Cc1cc2cccc(C)c2[nH]c1=O	–	–	–	-43	–	–
COc1ccc2c(c1)CC(NC(=O)Nc1c(C)cc(C)cc1C)CO2 (configuration not stated)	–	·	·	–	·	–
Cc1c(C(=O)NCCN(C)C)oc2c1-c1nn(Cc3ccccc3Cl)cc1CC2	–	·	·	–	·	–
COc1ccc(CCNc2ncnc3c2oc2ccccc23)cc1OC	–	–	–	-69.1	–	–
CC1=C(C(=O)OC(C)C)C(c2cccs2)NC(=O)N1 (configuration not stated)	–	–	–	–	–	–
Cc1ccc(NC(=O)Cn2c(=O)n(Cc3nc(C)no3)c(=O)c3cc4c(cc32)OCO4)cc1	–	·	·	–	·	–
CCC(NC(=S)NCc1ccc(F)cc1)c1ccccc1 (configuration not stated)	–	–	–	–	–	40
COc1ccc(CCNc2ncnc3sccc23)cc1OC	–	–	–	-38.5	–	–
COc1cccc(C(=O)c2cn(CC(=O)Nc3ccc4c(c3)OCCO4)c3nc(C)ccc3c2=O)c1	–	·	·	–	·	–
CCN1C=C(Cc2ccc(F)cc2)C2=C(C1)C(c1ccc(F)cc1)C(C#N)=C(N)O2 (configuration not stated)	–	–	–	-55	–	–
COc1ccccc1/C=C/CN1CCC(Oc2ccc(C(=O)N3CCCCC3)cc2)CC1	–	–	–	–	–	–
CCOc1ccc(C2C(=O)N(C3CCCCCC3)CC(=O)N2Cc2ccccc2)cc1OC (configuration not stated)	–	·	·	–	·	–
CC(=O)c1ccc(NC(=O)Nc2sc3nc4n(c(=O)c3c2C)CCC(C)CC4)cc1 (configuration not stated)	–	·	·	–	·	–
Cc1cccc(CCNC(=O)CCc2c(C)nc3c4c(C)cc(C)nc4nn3c2C)c1	–	·	·	–	·	–
Cc1ccc(NS(=O)(=O)c2ccc(C(=O)N3CC(C)CC(C)C3)cc2)cc1 (configuration not stated)	–	–	–	-42.0	·	72.5
O=C(NCC(c1cccnc1)N1CCN(c2ccccc2F)CC1)C(=O)Nc1ccc(F)cc1F (configuration not stated)	–	·	·	–	·	–
COc1cc(C)ccc1OCCSc1nnc(-c2ccc(C)cc2)o1	–	·	·	–	·	–
O=C(NC1CC(=O)N(c2cccc(F)c2)C1)C(=O)c1c[nH]c2ccccc12 (configuration not stated)	–	–	–	–	·	–
Cc1ccc(CC2CC(=O)N(CCc3ccc4c(c3)OCO4)C2=O)cc1 (configuration not stated)	–	–	–	-31	–	–
O=C(NCc1ccccc1)C1=C[C@H](c2coc3ccccc3c2=O)C[C@H](OCc2ccc(CO)cc2)O1	–	–	–	–	–	–
Cc1ccc(/C=C2/Sc3ccc(C(=O)N4CCN(c5ccccn5)CC4)cc3NC2=O)cc1	–	–	–	-46	–	–
O=S(=O)(NC1CCCC1)c1cccc(-c2nnc(-c3ccccc3)o2)c1	–	–	–	–	–	–
